# Most compounds without a hit are left out; they make up all but 19% or so of the library.
# IL1B secr inh: inflammasome signaling inhibition, IL-1 beta readout; activity change, % at 57.5 µM; AID 743279; hit rate 4.7% among 360,000; THP-1 LPS/ATP IL-1B secretion, AlphaLISA, 16 h; active compounds read low; in the data active = activity change below about -50%; inconclusive = mostly about -30% to -49%
#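 THP-1 cells pretreated 1 hr with compounds (up to 57.5 uM final), then stimulated with LPS (250 ng/mL final) plus ATP (1.25 mM final); secreted IL-1B measured by AlphaLISA after 16 hr, decreased signal indicating inhibition.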
# DT40 TDP1 no CPT: qHTS for Inhibitors of human tyrosyl-DNA phosphodiesterase 1 (TDP1): qHTS in cells in absence of CPT; DT40 Tdp1-/- hTDP1 cells, no CPT, ATP luminescence, 48 h; Potency, µM (titrated, usually from 46.2 µM), usual class: inhibitors; hit rate 15% among 420,000; AID 686978, 2013; note: nearly all actives have a fitted effect of over 55% in size
#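 DT40 Tdp1-/-;hTDP1 cells, no CPT (DMSO vehicle only), 400 cells/well; compounds pin-transferred; ≥48 hr, 37 °C; CellTiter-Glo 30 min RT dark, luminescence read.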
# HT1080-NT tox: kills 2HG-producing HT-1080-NT fibrosarcoma cells. HT-1080-NT fibrosarcoma viability, CellTiter-Glo ATP luminescence, 48 h. Potency, µM (doses to about 46.1 µM), most hits filed as cytotoxic. hit rate 1.6% among 360,000. AID 686970;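 note: NT is the 2HG producing partner of a matched IDH1 knockdown line; nearly all actives have a fitted effect of over 55% in size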
#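 HT-1080-NT fibrosarcoma cells (2HG-overproducing), 750 cells/well in RPMI with 5% FBS, dosed after 2 h and incubated 48 h at 37C. CellTiter-Glo luminescence normalized to DMSO and no-cell wells; concentration-response curves fitted and classed.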
# TDP1 cell CPT: growth inhibition of DT40 Tdp1-/-;hTDP1 cells with camptothecin (screen for TDP1 inhibitors); AID 686979; chicken DT40 Tdp1-/-;hTDP1 cells + 20 nM CPT, ATP luminescence, 48 h; Potency, µM (titrated, usually from 46.2 µM), most hits filed as inhibitors; hit rate 12% among 420,000; note: nearly all actives have a fitted effect of over 55% in size
#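 Chicken DT40 Tdp1-/- cells complemented with human TDP1, 400 cells/well, exposed to compounds plus 20 nM camptothecin for at least 48 h at 37 C; viability read as ATP content by CellTiter-Glo luminescence.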
# HT1080 IDH1KD tx: HT-1080 IDH1 knockdown cell toxicity (counter line) | HT-1080 IDH1 knockdown viability, ATP luminescence, 48 h | Potency, µM (highest dose often 46.1 µM), most hits filed as cytotoxic | hit rate 2% among 360,000
#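 HT-1080-IDH1KD cells (IDH1 knocked down), 750/well in RPMI with 5% FBS, treated with compound 48 h at 37 degrees C. Viability by CellTiter-Glo luminescence, normalised to DMSO and no-cell wells; concentration-response curves classed.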
# ELG1 DNA repair: inhibitors of ELG1-dependent DNA repair in HEK293T cells | HEK293T ELG1-luciferase reporter, luminescence, 16 h; DNA damage induced by 5-fluorouridine | hit rate 2.3% among 330,000 | AID 504467 | Potency, µM (highest dose often 46.1 µM), most hits filed as inhibitors; note: nearly all actives have a fitted effect of over 55% in size
#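 Quantitative HTS, concentration-response format. 2,000 cells/well co-treated with 5-fluorouridine and compound, 16 hr in 5% CO2 at 37 °C; ONE-Glo luminescence read after 30 min.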
# A number is an active result; 0 = inactive; ? = inconclusive; - = not tested or not shown; [ ] = another dose, or the depositor's remark. Unless noted, calls come from the whole dose curve; as a rule, active = well fitted curve in the direction sought with a large enough effect; inconclusive = small, poorly fitted or top-dose-only effect, or another doubt; inactive = no such curve, though single readings can be large; an effect the other way counts as inactive or inconclusive.
SMILES,IL1B secr inh,DT40 TDP1 no CPT,HT1080-NT tox,TDP1 cell CPT,HT1080 IDH1KD tx,ELG1 DNA repair
CN(C(=O)c1cccc(NC(=O)Cc2ccc(NC(=O)C3CCCN(C(=O)C4CCCCC4)C3)cc2)c1)C1CCCCC1 (stereo not drawn),0,?,0,?,0,-
COc1ccccc1NC(=O)C(C)N(C)Cc1ccc(Cl)s1 (stereo not drawn),0,?,0,?,0,0
COc1cc(OC)cc(C(=O)NNC(=O)C(CCC(N)=O)NS(=O)(=O)c2ccc(Cl)cc2)c1 (stereo not drawn),0,0,0[9.24 µM],0,0,-
CCC(CC)COC(=O)C(C#N)c1nc2ccccc2nc1N1CCOCC1 (stereo not drawn),0,23.1µM,0,?,0,?
COc1ccc2c(C(=O)c3ccc(Cl)cc3)n(CCCC(N)=O)[n+]([O-])c2c1,0,0,0,0,0,0
COc1ccc(NC(=O)CCn2nc(-c3ccccc3OC)c3c(C)cc(C)nc32)cc1,-,21µM,-,?,-,-
Oc1ccc(/C=N/Nc2ncc(Br)cn2)c(O)c1,0,7.3µM,0,7.3µM,?,?
CC(C)Cn1c(/C=C/c2ccccc2)nc2ccccc21,-66.4,?,?,?,0,?
COc1ccc(CCn2c(=S)[nH]c(=O)c3c(C)cc(C)nc32)cc1OC,-,0,0,0,0,-
CCCN1C(=O)c2ccccc2NC1c1ccc(OC)cc1OC (stereo not drawn),0,0,0,0,0,0
Cc1nn(-c2ccccc2)c(=S)n1-c1ccccc1,0,13µM,0,20.6µM,0,0
CCCCNC(=O)Nc1nnc(-c2ccc(OCC)cc2)o1,0,?,0,?,0,0
CC(C)(C)n1nnnc1CN1CCN(C(c2ccccc2)c2ccccc2)CC1,-55.2,18.4µM,0,?,0,18.4µM
CSc1ccc(CCNC(=O)C2CCCN(S(=O)(=O)N(C)c3ccc(F)cc3)C2)cc1 (stereo not drawn),-,9.2µM,-,6.5µM,-,-
O=C(N/N=C/c1ccc2c(c1)OCO2)C1COc2ccccc2O1 (stereo not drawn),0,23.1µM,?,?,?,0
CC(C)(C)CC(=O)NC(=S)NCCc1ccccc1,0,0,?,0,10µM,0
CCOc1ccccc1NC(=O)c1nnn(CC(=O)Nc2ccccc2CC)c1N,-,0,-,0,-,-
O=C(NCC1COc2ccccc2O1)c1ccc(Cl)c(S(=O)(=O)N2CCCC2)c1 (stereo not drawn),0,?,0,?,0,?
O=C1NC2(CCCCC2)C(=O)N1CC(=O)N1CCc2ccccc21,0,0,0,0,0,0
COc1cc(CN(C(=O)COc2ccccc2Cl)c2ccccn2)cc(OC)c1OC,-,18µM,-,?,-,-
O=c1c(O)c(-c2ccccc2)oc2ccccc12,0,9.2µM,0,?,0,-
C=C(c1ccc2nc(NC(=O)OC)[nH]c2c1)c1cccs1,0,0.82µM,1.03µM,0.731µM,0.731µM,-
CCC(=O)c1ccc(OCc2cn(CC(=O)c3ccc(O)cc3)nn2)cc1,0,0,0,0,0,-
COc1ccc(F)cc1-c1cc(C(=O)NC2CCCCC2)[nH]n1,0,0,?,0,0,-
CCOc1ccc(S(=O)(=O)N2CCCC(C(=O)N3CCOCC3)C2)cc1Cl (stereo not drawn),0,?,0,?,0,0
CN1CCN(C(=O)CSc2nc(-c3ccncc3)ccc2C#N)CC1,-61,0,0,0,0,0
CCN(CC(=O)Nc1cccc(OC)c1)CC(=O)Nc1ccc(C)cc1Cl,0,?,0,?,0,0
CCOC(=O)c1cc(C)n(Cc2ccc(OCC)c(OC)c2)c1C,0,?,0,11µM,0,?
Cc1ccc(S(=O)(=O)N(C(=O)c2ccco2)c2cc3sc(=O)oc3c3ccccc23)cc1,0,2.6µM,?,5.2µM,?,?

# Compound activity from PubChem BioAssay.
